{
  "source": "the supplement of paper PMC6555819",
  "data": [
    {"test_system": "VDR:RXRa (NR concentration 270 nM, RXRa partner concentration 90 nM)", "assay": "PBM binding z-score (relative to random genomic background probes); higher = stronger binding; sequences stand for … in GC…GCGATTGACAGCGTAGAATGAAGG", "protocol": "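Protein-binding microarray (Agilent 4x180K custom design, double-stranded 60-nt probes: 5' GC cap, 34-nt variable region, 24-nt constant primer region; full probe sequence given). Purified or IVT nuclear receptor:RXRα heterodimers (3:1 NR:RXRα, mostly 270:90 nM) or homodimers were incubated for 1 h in PBS with 2% milk and no ligand, then detected with Alexa488 antibodies. Fluorescence from o1-orientation probes (~5 replicates averaged) was converted to z-scores against 500 random hg19 background probes. Variable regions are seed direct-repeat (DR0–DR5) sites, all their single-nucleotide variants and half-site ablations.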", "values": [
      {"sequence": "CGTCCAAGGCCAAAGGTCAGTGAAGAGATGACGG", "PBM binding z-score": 3.16},
      {"sequence": "CAAACTAGGTCACCGGAAGGTCAACGTCCGCATG", "PBM binding z-score": 5.72},
      {"sequence": "ACTAGTTGGTCCGCTGAGGTCACACACAATTCGG", "PBM binding z-score": 3.75},
      {"sequence": "CGAGCTAGGTCAAGGACAGTGAATCTCCGCACGC", "PBM binding z-score": 0.904},
      {"sequence": "TGTCAAAGTTCAAAGGAAACGTAAGTATCCACAC", "PBM binding z-score": 3.86},
      {"sequence": "CTCGAAAGGTCGGTTGAGGTGAGAATACGGATAA", "PBM binding z-score": 2.26},
      {"sequence": "CCTACTGGGCCATTCATAGGTCATTGATCATATG", "PBM binding z-score": 1.24},
      {"sequence": "CAGACTAGGTCAAGAGGTCAAAGTCCGCTTCCCG", "PBM binding z-score": 5.97},
      {"sequence": "CGAACTGGGTCAGAACAGGACAGTGAAGGATGAT", "PBM binding z-score": 0.685},
      {"sequence": "CCTAGTTGGTCAAGGTCACCCACGCTATAGGTAC", "PBM binding z-score": 4},
      {"sequence": "CCTACCGGGCCATCAGGTCATTGATATCAACGTT", "PBM binding z-score": 1.83},
      {"sequence": "TCTTGTAGATCAAGCAGGCTAAGAAAGCCTGAGT", "PBM binding z-score": -0.214},
      {"sequence": "GCTACTAGTTGAAAGGGCAACCGAATGATTCTCG", "PBM binding z-score": 0.234},
      {"sequence": "ATATGTAGGTTACATCCGGGTCATTCGGGCTATG", "PBM binding z-score": 3.9},
      {"sequence": "ATCTCTAGGTAAAGTTCAGAGAAAGATCGATAGA", "PBM binding z-score": 1.41},
      {"sequence": "CCGACTGGGGGAGAAAGGTTACCATACCATCCGG", "PBM binding z-score": 1.42},
      {"sequence": "CCAGACAGGTGAGAAGGTAACTCACCCTCGATTA", "PBM binding z-score": 0.0837},
      {"sequence": "AGTACGAGGGCACGCTGAGTTGATAGCAGAGTAG", "PBM binding z-score": 2.29},
      {"sequence": "AGAACGAGGGCAAGCTGAGTTGATAGCAGAGTAG", "PBM binding z-score": 1.37},
      {"sequence": "ACAGACAGGTCAGTGAAGGTAACTCAGCTGGACG", "PBM binding z-score": 1.41},
      {"sequence": "CCGACCGGGGCAAAGGTTACCATACTCAGTACGA", "PBM binding z-score": 2.06},
      {"sequence": "GCTCGGAGGACAAGGTCAGAGATTTGTCCGTAGA", "PBM binding z-score": 1.22},
      {"sequence": "CAAACTAAGTCAAGGTCAAAGTCGGTTTGTGCCA", "PBM binding z-score": 4.62},
      {"sequence": "TCTATTAGATGAAGGGCAACCGACGAGTCCGTTT", "PBM binding z-score": 1.02},
      {"sequence": "TCTGCTAGGTAAACGATGGTCAGCTAATCTGCTA", "PBM binding z-score": -0.409},
      {"sequence": "CGTCCAAGTTCAGAGAGGTCAGTGAATGCCGAGT", "PBM binding z-score": 6.86},
      {"sequence": "CCCATTAGTTGACCATAAGGGCAACCGAAGCTCG", "PBM binding z-score": 0.855},
      {"sequence": "AATACAGGGTCACAAGGCCAGAGTAGGTACGAAT", "PBM binding z-score": 4.82},
      {"sequence": "CGAACTAGGTCAGAACAGGACCGTGAAGGATGAT", "PBM binding z-score": -0.102},
      {"sequence": "AGTCAAAGTTCATGACGAGGTAACGTAAAGCACG", "PBM binding z-score": 4.64},
      {"sequence": "TCTTGTAGATCGGCAGGTTAAGAAAGCTGGCCAA", "PBM binding z-score": 0.405},
      {"sequence": "ATCTCTAGGTAACAAGTTCAGTGTAAGAGAGGAC", "PBM binding z-score": 2.3},
      {"sequence": "GCACCAAGGTGAATAGGTCGTTGATGAGTAGGCG", "PBM binding z-score": 0.503},
      {"sequence": "GCCACTGGGGCATCAGCAGGTTACCATAACTTAA", "PBM binding z-score": -0.378},
      {"sequence": "ATCGAAAGGTGGAAGGTGAGTATACCCACCCGAA", "PBM binding z-score": 0.0525},
      {"sequence": "TCTAGTAGATCAGCAGGTTAAGAAAGCTGGCCAA", "PBM binding z-score": 0.524},
      {"sequence": "CCTAGCAGGCCAGGGGCACTCAAGCATTTCGCTT", "PBM binding z-score": -0.66},
      {"sequence": "CGTCCAAGCTCAAAGGTCAGTGAAGAGATGACGG", "PBM binding z-score": 2.31},
      {"sequence": "AGAATGAGGTTACCTAAGATCAGGGAAACGCTTG", "PBM binding z-score": 1.47},
      {"sequence": "ACTCGGAGGACAAAGGTCAAAGCTACGCCAGTGA", "PBM binding z-score": 4.8}
    ]}
  ]
}
